In paper PMC7862700, “An all-to-all approach to the identification of sequence-specific readers for epigenetic DNA modifications on cytosine” one finds binding signal data, which are given here for 7 sequences.

Experiment in all cases: DAPPL (digital affinity profiling via proximity ligation, sequencing); 10 mM Tris-HCl pH 7.5, 50 mM NaCl, 1 mM DTT, 4% glycerol, room temperature, 30 min; GST-TFs on glutathione beads, 16-mer random dsDNA library, 0.1% formaldehyde crosslink after washing; high values mean tight binding
One assay concerns the target SPIB (Homo sapiens, UniProt Q01892 1-262). The settings on record: protein: recombinant; tags: N-terminal GST; dsDNA, one strand shown. A digest of the protocol: (§1)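 Human transcription factors were made in yeast as GST fusions, captured on glutathione beads and barcoded with DNA. With a tag-only sample included, the pool was incubated with 200 nmole of a random double-stranded 16-mer DNA library in Tris/NaCl/DTT/glycerol buffer at room temperature for 30 min, then crosslinked with 0.1% formaldehyde after washing, ligated by proximity, amplified and sequenced. For binding signal, each hexamer's read frequency for a factor is divided by its frequency for the tag-only sample.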

The target in a further assay is HSF1 (Homo sapiens, UniProt Q00613 1-529). To be noted: protein: recombinant; tags: N-terminal GST; chain copies: 3; dsDNA, one strand shown. In outline: as §1
A further assay deals with T1, GABPA (Homo sapiens, UniProt Q06546 1-454).
T1 sequence: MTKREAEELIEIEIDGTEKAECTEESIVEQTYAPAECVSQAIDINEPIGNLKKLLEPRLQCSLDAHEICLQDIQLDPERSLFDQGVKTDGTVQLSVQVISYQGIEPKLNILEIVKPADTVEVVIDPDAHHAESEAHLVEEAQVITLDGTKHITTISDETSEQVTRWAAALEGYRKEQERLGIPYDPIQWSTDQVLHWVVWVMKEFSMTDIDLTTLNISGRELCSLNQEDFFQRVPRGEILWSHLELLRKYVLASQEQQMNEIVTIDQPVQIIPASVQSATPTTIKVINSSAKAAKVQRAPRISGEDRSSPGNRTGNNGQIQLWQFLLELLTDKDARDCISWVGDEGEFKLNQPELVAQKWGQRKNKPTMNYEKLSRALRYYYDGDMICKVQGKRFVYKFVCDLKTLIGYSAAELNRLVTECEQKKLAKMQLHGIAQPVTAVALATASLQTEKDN
To be noted: protein: recombinant; tags: N-terminal GST; dsDNA, one strand shown. A digest of the protocol: as §1

A further assay has as its target ELF1 (Homo sapiens, UniProt P32519 1-619). The settings on record: protein: recombinant; tags: N-terminal GST; dsDNA, one strand shown. A digest of the protocol: as §1
For a further assay, the target named is T2, EHF (Homo sapiens, UniProt Q9NZC4 1-300).
T2 sequence: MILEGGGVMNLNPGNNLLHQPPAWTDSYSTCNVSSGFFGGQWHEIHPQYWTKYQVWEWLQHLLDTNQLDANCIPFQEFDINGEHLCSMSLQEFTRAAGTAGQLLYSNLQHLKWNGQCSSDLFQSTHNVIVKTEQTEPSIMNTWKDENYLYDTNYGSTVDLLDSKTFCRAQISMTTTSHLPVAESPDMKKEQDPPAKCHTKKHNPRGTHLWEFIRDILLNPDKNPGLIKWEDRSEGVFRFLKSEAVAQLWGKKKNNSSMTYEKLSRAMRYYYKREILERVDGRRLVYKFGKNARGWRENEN
To be noted: protein: recombinant; tags: N-terminal GST; dsDNA, one strand shown. In outline: as §1

A further assay deals with CRX (Homo sapiens, UniProt O43186 1-299). To be noted: protein: recombinant; tags: N-terminal GST; dsDNA, one strand shown. In outline: as §1
In the next assay the target is T3, SPIC (Homo sapiens, UniProt Q8N5J4 1-248).
T3 sequence: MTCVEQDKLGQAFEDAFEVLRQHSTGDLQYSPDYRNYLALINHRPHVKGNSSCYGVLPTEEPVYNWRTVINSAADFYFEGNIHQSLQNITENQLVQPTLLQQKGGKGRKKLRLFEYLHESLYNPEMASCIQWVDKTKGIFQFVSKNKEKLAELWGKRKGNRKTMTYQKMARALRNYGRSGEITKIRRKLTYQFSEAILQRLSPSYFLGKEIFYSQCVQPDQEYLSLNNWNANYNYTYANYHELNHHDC
To be noted: protein: recombinant; tags: N-terminal GST; dsDNA, one strand shown. In outline:
as §1

Another assay deals with T4, ELK3 (Homo sapiens, UniProt P41970 1-407).
T4 sequence: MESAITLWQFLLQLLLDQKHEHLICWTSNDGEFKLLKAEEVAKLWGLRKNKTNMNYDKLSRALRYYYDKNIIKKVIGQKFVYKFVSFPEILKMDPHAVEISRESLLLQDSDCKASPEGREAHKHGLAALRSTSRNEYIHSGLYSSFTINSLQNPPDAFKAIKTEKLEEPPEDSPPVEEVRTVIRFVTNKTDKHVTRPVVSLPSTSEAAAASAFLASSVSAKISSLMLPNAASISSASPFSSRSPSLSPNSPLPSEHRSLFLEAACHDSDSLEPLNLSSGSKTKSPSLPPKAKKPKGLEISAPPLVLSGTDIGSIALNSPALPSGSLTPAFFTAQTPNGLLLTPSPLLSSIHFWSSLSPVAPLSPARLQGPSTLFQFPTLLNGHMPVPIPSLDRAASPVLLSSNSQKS
The settings on record: protein: recombinant; tags: N-terminal GST; dsDNA, one strand shown. A digest of the protocol: as §1

In another assay the target is ETV1 (Homo sapiens, UniProt P50549 1-477). The settings on record: protein: recombinant; tags: N-terminal GST; dsDNA, one strand shown. A digest of the protocol: as §1
ETV1, sequence (P50549 whole entry): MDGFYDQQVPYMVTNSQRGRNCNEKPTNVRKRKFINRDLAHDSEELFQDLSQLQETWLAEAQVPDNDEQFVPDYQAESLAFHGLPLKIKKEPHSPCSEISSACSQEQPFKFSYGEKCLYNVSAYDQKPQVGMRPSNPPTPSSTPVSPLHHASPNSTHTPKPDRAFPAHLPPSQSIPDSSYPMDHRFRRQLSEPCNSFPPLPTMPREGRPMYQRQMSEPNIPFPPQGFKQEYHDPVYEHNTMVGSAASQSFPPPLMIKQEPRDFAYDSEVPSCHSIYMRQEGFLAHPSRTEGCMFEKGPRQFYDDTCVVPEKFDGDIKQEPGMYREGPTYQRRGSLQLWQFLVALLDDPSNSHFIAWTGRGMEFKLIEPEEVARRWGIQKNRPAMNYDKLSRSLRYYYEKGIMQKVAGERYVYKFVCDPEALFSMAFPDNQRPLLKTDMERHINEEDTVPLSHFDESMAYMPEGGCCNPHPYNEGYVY

HSF1, sequence (Q00613 whole entry): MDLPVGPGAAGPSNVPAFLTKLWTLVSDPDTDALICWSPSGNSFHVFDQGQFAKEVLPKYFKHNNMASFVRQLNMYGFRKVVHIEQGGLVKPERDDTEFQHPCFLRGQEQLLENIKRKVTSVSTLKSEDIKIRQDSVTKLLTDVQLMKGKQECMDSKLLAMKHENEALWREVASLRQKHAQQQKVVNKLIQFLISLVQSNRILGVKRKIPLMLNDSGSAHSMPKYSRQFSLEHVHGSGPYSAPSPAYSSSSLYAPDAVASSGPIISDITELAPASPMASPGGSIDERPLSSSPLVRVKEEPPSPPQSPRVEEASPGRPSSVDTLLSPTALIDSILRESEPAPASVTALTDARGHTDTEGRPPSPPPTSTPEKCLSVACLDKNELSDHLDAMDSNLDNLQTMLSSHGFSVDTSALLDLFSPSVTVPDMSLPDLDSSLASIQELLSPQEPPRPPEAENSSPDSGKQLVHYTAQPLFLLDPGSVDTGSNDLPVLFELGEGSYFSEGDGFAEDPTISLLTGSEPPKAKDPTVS
CRX, sequence (O43186 whole entry): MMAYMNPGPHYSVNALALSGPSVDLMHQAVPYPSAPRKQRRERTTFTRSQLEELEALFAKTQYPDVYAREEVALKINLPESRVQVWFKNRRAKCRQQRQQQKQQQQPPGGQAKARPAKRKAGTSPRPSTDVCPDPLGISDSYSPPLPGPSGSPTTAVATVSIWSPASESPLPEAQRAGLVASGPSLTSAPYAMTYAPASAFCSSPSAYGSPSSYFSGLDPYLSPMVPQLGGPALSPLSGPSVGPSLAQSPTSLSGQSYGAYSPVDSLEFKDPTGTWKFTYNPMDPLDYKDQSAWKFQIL
ELF1, sequence (P32519 whole entry): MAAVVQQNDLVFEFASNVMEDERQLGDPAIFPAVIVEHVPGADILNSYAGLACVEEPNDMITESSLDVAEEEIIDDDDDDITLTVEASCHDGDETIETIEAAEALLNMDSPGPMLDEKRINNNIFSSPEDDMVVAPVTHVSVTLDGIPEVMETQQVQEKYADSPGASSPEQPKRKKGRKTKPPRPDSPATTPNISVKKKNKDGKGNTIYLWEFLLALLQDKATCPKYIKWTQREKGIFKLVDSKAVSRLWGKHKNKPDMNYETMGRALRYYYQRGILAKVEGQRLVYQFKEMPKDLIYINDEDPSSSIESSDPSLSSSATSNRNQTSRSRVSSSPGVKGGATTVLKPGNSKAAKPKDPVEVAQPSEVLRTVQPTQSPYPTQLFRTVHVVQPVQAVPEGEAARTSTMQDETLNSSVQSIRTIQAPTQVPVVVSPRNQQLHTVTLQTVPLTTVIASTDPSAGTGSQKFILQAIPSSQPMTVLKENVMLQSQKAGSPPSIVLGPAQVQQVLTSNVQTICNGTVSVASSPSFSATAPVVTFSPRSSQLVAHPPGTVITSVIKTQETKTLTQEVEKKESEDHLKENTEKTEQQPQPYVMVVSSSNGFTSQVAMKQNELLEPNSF
SPIB, sequence (Q01892 whole entry, the tested form may be a part): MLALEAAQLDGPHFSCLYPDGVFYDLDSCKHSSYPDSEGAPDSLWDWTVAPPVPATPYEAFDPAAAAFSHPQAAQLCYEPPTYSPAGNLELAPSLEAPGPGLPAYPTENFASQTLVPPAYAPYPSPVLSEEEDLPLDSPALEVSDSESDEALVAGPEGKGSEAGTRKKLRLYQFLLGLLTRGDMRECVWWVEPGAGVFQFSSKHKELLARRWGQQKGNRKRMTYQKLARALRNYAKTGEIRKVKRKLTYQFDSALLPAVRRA

Turning to TTCGTG, the binding signal with SPIB is 1.04 fold enrichment (6-mer frequency, TF over GST control); with HSF1 it was 1.1 fold enrichment (6-mer frequency, TF over GST control).

For the sequence CTAGAC, the binding signal was 1.01 fold enrichment (6-mer frequency, TF over GST control) in the assay with GABPA; 1.09 fold enrichment (6-mer frequency, TF over GST control) with ELF1; 1.01 fold enrichment (6-mer frequency, TF over GST control) with EHF; 1.59 fold enrichment (6-mer frequency, TF over GST control) with HSF1; 1 fold enrichment (6-mer frequency, TF over GST control) with CRX.

GATCTG: the binding signal is 1.07 fold enrichment (6-mer frequency, TF over GST control) in the assay with HSF1 and 1.09 fold enrichment (6-mer frequency, TF over GST control) in the assay with CRX.

Turning to GATAGT, in the assay with SPIC, the binding signal is 1.01 fold enrichment (6-mer frequency, TF over GST control).

For CAAAGA, the binding signal with ELF1 is 1.01 fold enrichment (6-mer frequency, TF over GST control); with ELK3, 1.03 fold enrichment (6-mer frequency, TF over GST control); with HSF1 it was 1.1 fold enrichment (6-mer frequency, TF over GST control); with CRX it was 1.05 fold enrichment (6-mer frequency, TF over GST control); in the assay with ETV1 it was 1.02 fold enrichment (6-mer frequency, TF over GST control).

GGCACC: the binding signal in the assay with SPIC is 1.03 fold enrichment (6-mer frequency, TF over GST control).

TTAGAC: the binding signal is 1.1 fold enrichment (6-mer frequency, TF over GST control) in the assay with HSF1 and 1.44 fold enrichment (6-mer frequency, TF over GST control) with CRX.
